RGS4 inhibitor: blocks human RGS4-accelerated GTP hydrolysis; actives 0.039% (n = 390,000); AID 504845; Potency, µM (doses to about 114 µM), inactives show at the top dose activity change, negative = inhibition, most hits filed as inhibitors; Transcreener GDP fluorescence polarization, RGS4-accelerated GTP hydrolysis; P49798; further: on the % scale 0 is the no-effect control and ±100 the full control effect; nearly all actives have a fitted effect of over 75% in size
Target sequence (P49798 whole entry, looked up): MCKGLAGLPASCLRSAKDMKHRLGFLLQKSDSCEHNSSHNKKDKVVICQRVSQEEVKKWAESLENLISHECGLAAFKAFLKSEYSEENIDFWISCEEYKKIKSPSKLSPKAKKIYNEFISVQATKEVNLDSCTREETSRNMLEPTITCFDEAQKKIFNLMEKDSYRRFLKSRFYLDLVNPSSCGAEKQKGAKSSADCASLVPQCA
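MLSMR compounds (23 nl, pin-transferred) preincubated 10 min at room temperature with a 500nM (2x) first reagent, then RGS4 at 900nM (2x) plus Transcreener GDP mix added; fluorescence polarization (620/688 nm) read before and after 90 min at 30 °C.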
SW480 rereplic: induces DNA re-replication in SW480 colon adenocarcinoma cells | SW480 DNA re-replication, Hoechst DNA content imaging, 48 h | Potency, µM (top dose mostly 46.1 µM), without a hit: at the highest dose re-replication activation, hits mostly activators | actives 1.8% (n = 340,000); further: % of control where 0% means no effect; nearly all actives have a fitted effect of over 55% in size
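Hoechst fluorescence of nuclei (405 nm excitation, 500-530 nm emission) measured by plate-scanning imager after 48 hr compound exposure at 37 C; re-replication scored as increased number of nuclei with elevated intensity.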
PTAP TSG101 blk: blocks PTAP/TSG101 interaction to inhibit HIV-1 budding | Q99816 | Fluorescence polarization, FITC-PTAP peptide / Tsg101 binding | Potency, µM (series often up to 115 µM), for inactives: at the top dose activity change, negative = inhibition, actives largely listed as inhibitors | 340,000 tested, under 10 active; active means well fitted inhibition curve with a large enough effect in the main read-out, with a control signal flat, not every such curve was filed as active; inconclusive means small, poorly fitted or top-dose-only effect, or effect the other way, or a change in a side signal; inactive means no such curve, though single readings can be large or run the other way; further: % of control where 0% means no effect
Target sequence (Q99816 whole entry, looked up): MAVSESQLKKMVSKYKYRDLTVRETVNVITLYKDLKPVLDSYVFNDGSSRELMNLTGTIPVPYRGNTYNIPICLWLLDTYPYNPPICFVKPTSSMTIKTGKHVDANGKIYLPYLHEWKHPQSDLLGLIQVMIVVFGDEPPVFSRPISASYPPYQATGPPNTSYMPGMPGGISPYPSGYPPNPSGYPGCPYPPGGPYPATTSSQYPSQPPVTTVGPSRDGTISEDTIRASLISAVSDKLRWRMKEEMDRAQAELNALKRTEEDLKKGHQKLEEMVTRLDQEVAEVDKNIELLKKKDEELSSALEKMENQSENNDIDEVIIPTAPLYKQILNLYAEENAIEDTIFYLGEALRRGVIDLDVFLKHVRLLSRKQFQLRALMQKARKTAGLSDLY
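Tsg101 binding domain (10 uM final) was mixed with compound and a FITC-labeled PTAP peptide (50 nM final) in HEPES pH 7.5 buffer with NaCl, Tween 20, EDTA and TCEP; fluorescence polarization was read after 20 min at r.t.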
KB-3-1 tox: KB-3-1 parental cell cytotoxicity. KB-3-1 viability, CellTiter-Glo ATP luminescence, 72 h. Potency, µM (top dose mostly 46.1 µM), actives largely listed as cytotoxic. actives 1.4% (n = 400,000); further: on the % scale 0 is the no-effect control and ±100 the full control effect; nearly all actives have a fitted effect of over 60% in size
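Multi-concentration cytotoxicity screen in KB-3-1 cells grown in DMEM lacking phenol red with 10% FBS. After 72 h at 37 °C with compound, ATP-dependent luminescence was recorded.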
KB-V1 cytotox: kills drug-selected multidrug resistant KB-V1 cells. actives 3.4% (n = 400,000). KB-V1 MDR cells viability, CellTiter-Glo, 72 h. AID 1347076. Potency, µM (doses to about 46.1 µM), actives largely listed as cytotoxic; further: on the % scale 0 is the no-effect control and ±100 the full control effect; nearly all actives have a fitted effect of over 60% in size
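Potencies derive from concentration-effect curves fitted to normalized luminescence (CellTiter-Glo) of KB-V1 cells treated for 72 h at 37 degrees C in phenol-red-free DMEM containing 10% FBS.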
MCF10A rerep: induces DNA re-replication in MCF 10a normal breast cells. MCF 10A DNA re-replication, Hoechst nuclear intensity, 48 h. Potency, µM (series often up to 46.1 µM), for the others: top-dose activity, positive = re-replication, most hits filed as activators. actives 2.9% (n = 350,000); further: % of control where 0% means no effect; nearly all actives have a fitted effect of over 50% in size
* hit, by the source's call; i = inactive; ? = inconclusive; / = not tested or not shown; [ ] = another dose, or the depositor's remark. The list is not random: actives were taken first. Their share in the collection is about 6.6%. Unless noted, the call rests on the fitted dose curve; in most records, active means well fitted curve in the direction sought with a large enough effect; inconclusive means small, poorly fitted or top-dose-only effect, or another doubt; inactive means no such curve, though single readings can be large; an effect the other way counts as inactive or inconclusive. Potency means the concentration at half of the fitted maximal effect.

SMILES	RGS4 inhibitor	SW480 rereplic	PTAP TSG101 blk	KB-3-1 tox	KB-V1 cytotox	MCF10A rerep
COc1ccc(C2C(C#N)=C(N)Oc3cccc(O)c32)cc1 (stereo unspecified)	8%	-19%	-2%	i	i	?
COc1ccc2c(c1)C(=NNc1ccc(C(=O)O)cc1)c1cc(OC)ccc1-2	-7%	-9%	1%	i	i	4%
CNc1ccccc1C(C)(C)c1cc(-c2cccc(Br)c2)no1	7%	26%	2%	23µM*	i	15µM*
Cc1ccccc1-n1nc(CSc2nc3ccccc3[nH]2)c(-c2ccccc2)c1N	2%	10%	-4%	?	18µM*	30%
O=C(NCc1ccc2c(c1)CCN2C(=O)c1ccccc1)c1ccc(Br)o1	8%	/	/	i	i	/
C=CCSc1nc(-c2ccc3c(c2)OCO3)cc(C(F)(F)F)c1C#N	8%	7.3µM*	-2%	i	i	15%
CN1CCN(NC(=O)c2ccc(S(=O)(=O)N3CC4(C)CC3CC(C)(C)C4)cc2)CC1 (stereo unspecified)	19%	18µM*	1%	i	i	?
O=C(NC1CCN(Cc2ccccc2)CC1)c1ccccc1Cl	-7%	-14%	-2%	i	i	-1%
CCCCCCN1C2=NCCCN2c2ccccc21	-27%	13%	-2%	i	i	-3%
O=C(NNc1ncc(C(F)(F)F)cc1Cl)c1ccc(Cl)c(Cl)c1	1%	-17%	-1%	i	i	-4%
Cn1cc(SCC(N)=O)c2ccccc21	-19%	-7%	-4%	i	i	-7%
CCCCC12CN3CC(C)(CN(C1)C3c1ccc(OCc3ccccc3)cc1)C2=O (stereo unspecified)	12%	/	/	i	i	/
CC(=O)c1c(C)oc2ccc(N(C(=O)c3ccncc3)S(=O)(=O)c3ccc(C)cc3C)cc12	-10%	/	/	?	23µM*	/
CC(C)(C)OC(=O)N(Cc1ccccc1)Cc1ccccc1OCc1cccc(NC(=O)C2CCC2)c1	-5%	5%	-5%	?	i	?
CCc1cccc(NC(=O)CSc2n[nH]c(-c3ccccc3Cl)n2)c1	10%	/	/	?	?	/
CC(C)Cn1c(=O)c2ccccc2n2c(SCC(=O)N3c4ccccc4CC3C)nnc12 (stereo unspecified)	21%	2%	-2%	i	1.8µM*	2%
CCc1cc2c(Sc3nc4ccccc4s3)ncnc2s1	-16%	?	1%	12µM*	?	?
CSc1ccc(CN2CCN(Cc3ccc([N+](=O)[O-])cc3)CC2)cc1	-6%	6%	-3%	?	2.1µM*	15µM*
CC(=O)c1sc(NC(=O)c2c(-c3ccccc3)c(-c3ccccc3)nn(C)c2=O)nc1C	8%	/	/	/	/	/
Cc1ccc(NN2C(=O)C=C(c3ccc(Cl)cc3)C2=O)cc1	?	?	-4%	?	12µM*	15µM*
COCCOC(=O)/C(=C\c1cc(C(C)(C)C)c(O)c(C(C)(C)C)c1)C(C)=O	-16%	?	1%	i	i	3.3µM*
S=C1NCN(Cc2cccnc2)CN1	5%	-9%	-1%	i	i	-5%
CC(=O)Nc1ccc(S(=O)(=O)NCCc2csc3nc(-c4ccc(Cl)cc4)nn23)cc1	18%	/	/	/	/	/
CCOC(=O)c1nnc(-c2ccccc2)nc1Sc1c(Cl)cccc1Cl	-12%	?	0%	i	i	15µM*
COc1ccc(-c2ccc(SCC(=O)c3ccc(F)cc3)nn2)cc1OC	-44%	0%	0%	i	?	5%
SMILES	RGS4 inhibitor	SW480 rereplic	PTAP TSG101 blk	KB-3-1 tox	KB-V1 cytotox	MCF10A rerep
O=C(OCc1ccccc1)N(CCCCN(CCCNCc1ccccc1)C(=O)OCc1ccccc1)CCCNCc1ccccc1	-44%	?	-1%	16µM*	?	5.8µM*
COc1ccc(-c2cnc(N3CCC(C(N)=O)CC3)s2)cc1OC	/	/	/	i	i	/
O=C(/C=C/c1cccs1)NC(=S)NNC(=O)c1ccccc1O	-15%	?	-6%	2.6µM*	i	?
NC(=O)Cn1c(=O)n(-c2ccccc2)c(=O)c2oc3ccccc3c21	10%	10%	0%	i	i	0%
COc1ccccc1CNc1nc(=S)[nH]c2cc(OC)c(OC)cc12	-28%	3.3µM*	-2%	i	i	-3%
CCCC(C(=O)NCc1ccco1)N(C(=O)CNS(=O)(=O)c1ccccc1)c1ccc(OC)cc1 (stereo unspecified)	-18%	11%[1.84 µM]	-1%	i	i	3%
c1cnc2c(OCc3cn4cccnc4n3)cccc2c1	-34%	-2%	-1%	i	i	12µM*
CCCCCCOc1ccc(C2C(=O)N(C3CCCCC3)CC(=O)N2CCC)cc1 (stereo unspecified)	12%	/	/	/	/	/
CC(C)CC1NC(=S)N(C2CCCCC2)C1=O (stereo unspecified)	-43%[11.4 µM]	?	-6%	i	i	16µM*
O=C(c1cccs1)c1coc2ccc(O)c(CN3CCOCC3)c12	18%	7%	-6%	i	2.9µM*	5%
CN(C)CCNC(=O)/C(=C/c1ccc(-c2ccc(Cl)cc2Cl)o1)NC(=O)c1ccccc1	-1%	?	-2%	?	?	7.3µM*
COc1ccc(NS(=O)(=O)c2ccc3oc(SC)nc3c2)cc1	?	-3%	-4%	?	?	?
CCOc1ccc(C(=O)N2CC(=O)Nc3ccc(C)cc3C2c2ccc(F)cc2)cc1OCC (stereo unspecified)	-6%	/	/	i	i	/
N#Cc1ccc(-c2cccnc2)nc1SCC(=O)Nc1sc2c(c1C#N)CCC2	?	8%	-2%	i	i	11%
COc1ccc(NC(=O)N2CCCC(C(=O)NCCc3ccccc3)C2)cc1 (stereo unspecified)	2%	2%	-3%	i	23µM*	13%
CC1(C(=O)NCc2ccccc2Br)CCN1Cc1ccc(-c2ccccn2)cc1 (stereo unspecified)	/	/	/	?	13µM*	/
Cc1ccc(NC(=O)CN2C(=O)NC3(CCC(C)CC3)C2=O)c(Cl)c1 (stereo unspecified)	-14%	-3%	-5%	i	18µM*	19%
O=C(CSc1nnc2[nH]c(=O)cc(-c3ccccc3)n12)Nc1ccc(OC(F)(F)F)cc1	-31%	/	/	/	/	/
CCCOc1ccc(C(=O)OCC(=O)c2c(N)n(C)c(=O)n(C)c2=O)cc1OCC	19%	-5%	-1%	i	i	?
CSc1ccc(C2Nc3cccc4cccc(c34)N2)cc1	?	7%	-9%	i	i	6%

Assay outcomes from PubChem BioAssay.
